According to PubChem BioAssay (EPA / NIEHS):
Values joined by “and” are separate entries in the source; they are usually repeats but may differ in a detail not shown here. Equal values may be shown once. Inconclusive results are not listed. Some structures have more than one record in an assay (separate samples or runs), and their calls can disagree. Active and inactive are the calls of the source. How the source made its calls: active means hit-call score of the fitted dose curve at least 0.9, where 1 is the maximum; inconclusive means response in the unintended direction; inactive means score below 0.9.

tested on: NCBI gene 100848466; assay: NVS_NR_bPR: NovaScreen (NVS) Nuclear Receptor Binding Assay for bovine Progextron Receptor (PR) (AID 2283343);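 on AC50: actives lower bound radioligand signal below DMSO meaning displacement of the label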
Experimental: NVS_NR_bPR is a biochemical, single-readout assay that uses extracted gene-proteins from Bovine uterine membranes in a tissue-based cell-free assay. Measurements were taken 18 hours after chemical dosing in a 96-well plate.NVS_NR_bPR is one of one assay component(s) measured or calculated from the NVS_NR_bPR assay. It is designed to make measurements of radioligand binding, a form of binding reporter, as detected with scintillation counting signals by Lysate-based radiodetection technology.Data from the assay component NVS_NR_bPR was analyzed into 1 assay endpoint. This assay endpoint, NVS_NR_bPR, was analyzed in the positive analysis fitting direction relative to DMSO as the negative control and baseline of activity. Using a type of binding reporter, loss-of-signal activity can be used to understand changes in the binding as they relate to the gene PGR. Furthermore, this assay endpoint can be referred to as a primary readout, because the performed assay has only produced 1 assay endpoint. To generalize the intended target to other relatable targets, this assay endpoint is annotated to the nuclear receptor intended target family, where the subfamily is steroidal.
Binding assays used specific radioligands (tritiated, iodinated) with non-radioactive competitive displacement ligands in agonist or antagonist protocols (as indicated) and various reference compounds and inhibitors to titrate specific binding to receptors and transporters. Most enzyme assays (CYPs, kinases, phosphatases, proteases, HDACs) used recombinant protein and specific substrates (fluorescence mostly, some colorimetric and radioactive) and inhibitors, followed by a biochemical separation of substrate and product. All assays for the biochemical HTS were initially run in duplicate at a single concentration (10 uM for CYP450 assays and 25 uM for all others). […] Each assay was run with positive and negative controls, and concurrent controls on every plate. […]

| Compound | AC50 | outcome |
| --- | --- | --- |
| C[C@]12CC[C@@H]3c4ccc(O)cc4CC[C@H]3[C@@H]1CC[C@@H]2O | 0.00898 µM (active) |  |
| O=C(c1ccc(OCCN2CCCCC2)cc1)c1c(-c2ccc(O)cc2)sc2cc(O)ccc12 |  | inactive |
| C#C[C@]1(O)CC[C@H]2[C@@H]3CCc4cc(O)ccc4[C@H]3CC[C@@]21C | 0.051 µM (active) |  |

biological target: bovine Estrogen Receptor (ER), ESR1 (gene 407238) (UniProt P49884); assay: NVS_NR_bER: NovaScreen (NVS) Nuclear Receptor Binding Assay for bovine Estrogen Receptor (ER) (AID 2283345);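 further: actives lower the bound radioligand count which means they displace the ER ligand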
Procedure, shortened: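 Displacement of a radioligand from estrogen receptor in bovine uterine membrane preparations; scintillation signal taken at 18 hours, DMSO as baseline. Single-concentration duplicates (25 uM) preceded concentration-response follow-up of actives.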

Sequence of bovine Estrogen Receptor (ER), ESR1 (gene 407238) (P49884 whole entry, looked up): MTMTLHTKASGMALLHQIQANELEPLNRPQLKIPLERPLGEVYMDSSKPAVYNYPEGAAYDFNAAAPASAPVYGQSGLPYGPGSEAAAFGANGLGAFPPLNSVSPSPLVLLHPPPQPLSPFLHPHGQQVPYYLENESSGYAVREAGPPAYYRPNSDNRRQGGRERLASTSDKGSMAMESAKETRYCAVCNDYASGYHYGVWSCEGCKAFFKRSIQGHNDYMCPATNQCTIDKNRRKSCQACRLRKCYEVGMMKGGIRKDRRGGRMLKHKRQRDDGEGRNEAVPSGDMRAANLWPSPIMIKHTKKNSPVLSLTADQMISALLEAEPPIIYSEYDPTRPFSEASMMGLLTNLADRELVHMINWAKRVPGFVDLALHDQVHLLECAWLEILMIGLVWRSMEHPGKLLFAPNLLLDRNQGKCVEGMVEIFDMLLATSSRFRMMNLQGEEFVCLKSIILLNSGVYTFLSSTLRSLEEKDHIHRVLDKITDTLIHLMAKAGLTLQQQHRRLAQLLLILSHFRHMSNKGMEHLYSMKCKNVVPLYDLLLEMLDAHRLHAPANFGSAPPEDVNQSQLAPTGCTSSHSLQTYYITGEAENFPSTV

| Compound | outcome | AC50 |
| --- | --- | --- |
| CC1(C)CC(=O)CC(C)(C)N1 | inactive |  |
| CCC(=O)OC(C)(C)C1CC=C(C)CC1 (configuration not stated) | inactive |  |
| Cc1cccc(O)c1 | inactive |  |
| O=C1OC2(c3ccc(O)cc3Oc3cc(O)ccc32)c2ccccc21 |  | 15.8 µM (active) |
| CC(C)(CO)CO | inactive |  |
| CCC(C)(C)c1cc(O)c(C(C)(C)CC)cc1O | inactive |  |
| CC(=O)CC(=O)N(C)C | inactive |  |
| C=CC(=O)OCC(CO)(COC(=O)C=C)COC(=O)C=C | inactive |  |
| CCCCCCOc1ccc(O)cc1 | inactive |  |
| CN(C)CCC=C1c2ccccc2CCc2ccccc21 | inactive |  |
| CC/C=C\CCCCCCCCCCOC(C)=O | inactive |  |
| CC(O)CN (configuration not stated) | inactive |  |
| CCC(C)(C)C1CCC(=O)CC1 |  | 4.52 µM (active) |
| CCCCCCCCCOS(=O)(=O)O | inactive |  |
| CC(C)(C)c1ccc(S)cc1 |  | 0.551 µM (active) |
| COc1ccccc1O | inactive |  |
| CCOCC(C)O (configuration not stated) | inactive |  |
| CCCCCC(=O)O[C@]1(C(C)=O)CC[C@H]2[C@@H]3CCC4=CC(=O)CC[C@]4(C)[C@H]3CC[C@@]21C | inactive |  |
| O=C(Nc1cccc(Cl)c1)OCC#CCCl | inactive |  |
| C[C@H](CCC(=O)O)[C@H]1CC[C@H]2[C@@H]3CC[C@@H]4C[C@H](O)CC[C@]4(C)[C@H]3CC[C@]12C | inactive |  |
| CC(=O)C1C(=O)C=C(C)OC1=O (configuration not stated) | inactive |  |
| CCCCCCCCOC(=O)c1ccc(O)cc1 | inactive |  |
| CC/C=C\CCOC(C)OCC (configuration not stated) | inactive |  |
| Cc1cc(O)c2c(c1)C(=O)c1cc(O)cc(O)c1C2=O | inactive |  |
| CCCCCCCCCCCCOCCOS(=O)(=O)O | inactive |  |
| CC(=O)OC(C)(C)C1CC=C(C)CC1 (configuration not stated) | inactive |  |
| O=S1(=O)CC(Cl)(Cl)C(Cl)(Cl)C1 | inactive |  |

biological target: chimpanzee Androgen Receptor (AR), AR (gene 747460) (UniProt O97775); assay: NVS_NR_cAR: NovaScreen (NVS) Nuclear Receptor Binding Assay for chimpanzee Androgen Receptor (AR) (AID 2283346);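 further: radioligand displacement from AR measured by scintillation counting in a cell-free assay; a loss of bound radioligand signal versus DMSO counts as binding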
Procedure, shortened: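 Cell-free competition binding with insect-cell (Sf9/Sf21) extracted chimpanzee AR; scintillation signal from lysate at 72 h. Screened in duplicate at 25 uM, then concentration-response for actives; fitting relative to DMSO.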

Sequence of chimpanzee Androgen Receptor (AR), AR (gene 747460) (O97775 whole entry, looked up): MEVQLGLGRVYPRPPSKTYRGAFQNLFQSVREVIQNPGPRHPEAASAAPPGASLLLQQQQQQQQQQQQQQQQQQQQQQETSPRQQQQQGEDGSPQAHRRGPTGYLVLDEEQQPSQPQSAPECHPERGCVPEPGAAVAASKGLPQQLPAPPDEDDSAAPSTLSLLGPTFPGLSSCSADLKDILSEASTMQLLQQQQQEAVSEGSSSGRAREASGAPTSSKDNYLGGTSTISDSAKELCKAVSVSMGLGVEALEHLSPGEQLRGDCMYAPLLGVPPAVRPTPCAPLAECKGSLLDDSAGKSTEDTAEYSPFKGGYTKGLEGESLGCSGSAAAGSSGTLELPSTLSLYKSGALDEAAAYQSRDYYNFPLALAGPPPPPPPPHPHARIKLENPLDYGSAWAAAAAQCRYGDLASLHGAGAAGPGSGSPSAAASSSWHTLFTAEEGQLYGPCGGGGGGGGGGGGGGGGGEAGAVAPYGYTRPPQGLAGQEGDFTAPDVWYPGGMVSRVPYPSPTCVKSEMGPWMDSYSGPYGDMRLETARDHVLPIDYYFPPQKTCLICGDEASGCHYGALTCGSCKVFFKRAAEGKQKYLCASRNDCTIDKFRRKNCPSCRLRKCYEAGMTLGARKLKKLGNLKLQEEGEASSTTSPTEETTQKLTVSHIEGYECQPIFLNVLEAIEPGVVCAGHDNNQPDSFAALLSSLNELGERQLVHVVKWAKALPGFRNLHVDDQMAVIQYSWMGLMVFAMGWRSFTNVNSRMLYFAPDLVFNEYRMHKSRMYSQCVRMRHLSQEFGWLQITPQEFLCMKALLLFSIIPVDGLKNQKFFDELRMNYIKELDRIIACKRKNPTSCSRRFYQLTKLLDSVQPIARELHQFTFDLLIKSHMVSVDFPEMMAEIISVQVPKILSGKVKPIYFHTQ

| Compound | outcome | AC50 |
| --- | --- | --- |
| CC1(C)CC(=O)CC(C)(C)N1 | inactive |  |
| C=CCOCC(O)CO (configuration not stated) |  | 1.33 µM (active) |
| O=C1OC2(c3ccc(O)cc3Oc3cc(O)ccc32)c2ccccc21 | inactive | 13.5 µM (active) |
| O=c1cc(-c2ccc(O)cc2)oc2cc(O)cc(O)c12 |  | 12.9 µM (active) |
| CC(=O)CC(=O)N(C)C | inactive |  |
| O=C(c1ccc(OCCN2CCCCC2)cc1)c1c(-c2ccc(O)cc2)sc2cc(O)ccc12 | inactive | 25 µM (active) |
| N#CCCCC(C#N)CCC#N (configuration not stated) | inactive |  |
| C#C[C@]1(O)CC[C@H]2[C@@H]3CCc4cc(O)ccc4[C@H]3CC[C@@]21C |  | 966 nM (active) and 80.5 nM (active) |
| CC(C)(C)c1cccc(O)c1 | inactive |  |
| CC(C)CCCC(C)(C)O | inactive |  |
| CCCCCC(=O)O[C@]1(C(C)=O)CC[C@H]2[C@@H]3CCC4=CC(=O)CC[C@]4(C)[C@H]3CC[C@@]21C |  | 1.12 µM (active) |
| CC/C(=C(\c1ccccc1)c1ccc(OCCN(C)C)cc1)c1ccccc1 | inactive | 19.4 µM (active) |
| CCCCCCCCCCO[C@@H]1O[C@H](CO)[C@@H](O)[C@H](O)[C@H]1O | inactive |  |
| CCCc1ccc(O)cc1 | inactive |  |

biological target: Estrogen receptor (Homo sapiens) (UniProt P03372); assay: NVS_NR_hER: NovaScreen (NVS) Nuclear Receptor Binding Assay for human Estrogen Receptor (ER) (AID 2283348)
Procedure, shortened: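 Cell-free MCF7-derived ER preparation, specific radioligand displaced by test compound, read by scintillation counting 18 h post-dosing. Duplicate single-point 25 uM screen, then concentration-response confirmation; DMSO baseline.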

Sequence of Estrogen receptor (Homo sapiens) (P03372 whole entry, looked up, the tested form may be a part): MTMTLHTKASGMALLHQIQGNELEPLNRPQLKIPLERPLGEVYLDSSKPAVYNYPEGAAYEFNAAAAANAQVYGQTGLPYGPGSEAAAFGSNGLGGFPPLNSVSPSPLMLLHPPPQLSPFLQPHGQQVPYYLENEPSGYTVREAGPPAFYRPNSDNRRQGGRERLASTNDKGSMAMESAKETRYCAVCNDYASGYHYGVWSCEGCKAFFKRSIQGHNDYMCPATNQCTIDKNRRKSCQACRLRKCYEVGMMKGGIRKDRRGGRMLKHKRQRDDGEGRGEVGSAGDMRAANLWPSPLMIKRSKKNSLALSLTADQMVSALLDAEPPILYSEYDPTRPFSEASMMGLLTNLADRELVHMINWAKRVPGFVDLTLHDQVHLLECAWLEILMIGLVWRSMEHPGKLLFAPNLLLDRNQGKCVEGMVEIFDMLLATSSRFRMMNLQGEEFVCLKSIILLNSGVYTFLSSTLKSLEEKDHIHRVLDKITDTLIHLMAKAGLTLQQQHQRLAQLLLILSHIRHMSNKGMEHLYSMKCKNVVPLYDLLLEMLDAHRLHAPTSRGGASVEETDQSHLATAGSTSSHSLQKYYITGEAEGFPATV

| Compound | outcome | AC50 |
| --- | --- | --- |
| CCC(=O)OC(C)(C)C1CC=C(C)CC1 (configuration not stated) | inactive |  |
| Cc1cccc(O)c1 | inactive |  |
| O=C1OC2(c3ccc(O)cc3Oc3cc(O)ccc32)c2ccccc21 | inactive | 9.78 µM (active) |
| CCC(C)(C)c1cc(O)c(C(C)(C)CC)cc1O | inactive |  |
| CC(=O)CC(=O)N(C)C | inactive |  |
| C=CC(=O)OCC(CO)(COC(=O)C=C)COC(=O)C=C | inactive |  |
| CCCCCCOc1ccc(O)cc1 |  | 12 µM (active) |
| CN(C)CCC=C1c2ccccc2CCc2ccccc21 | inactive |  |
| CC(C)(C)c1cccc(O)c1 | inactive |  |
| CC(O)CN (configuration not stated) | inactive |  |
| CCC(C)(C)C1CCC(=O)CC1 |  | 0.983 µM (active) |
| CCCCCCCCCOS(=O)(=O)O |  | 11.1 µM (active) |
| CC(C)(C)c1ccc(S)cc1 |  | 0.283 µM (active) |
| COc1ccccc1O | inactive |  |
| CCOCC(C)O (configuration not stated) | inactive |  |
| O=C(Nc1cccc(Cl)c1)OCC#CCCl | inactive |  |
| CC(=O)C1C(=O)C=C(C)OC1=O (configuration not stated) | inactive |  |
| CCCc1ccc(O)cc1 | inactive |  |
| CCCCCCCCOC(=O)c1ccc(O)cc1 |  | 2.7 µM (active) |
| CC/C=C\CCOC(C)OCC (configuration not stated) | inactive |  |
| CCCCCCCCCCCCOCCOS(=O)(=O)O |  | 22.8 µM (active) |
| O=S1(=O)CC(Cl)(Cl)C(Cl)(Cl)C1 |  | 18.5 µM (active) |

biological target: Estrogen receptor (Homo sapiens) (UniProt P03372); assay: OT_ER_ERaERa_1440: Odyssey Thera (OT) 24-hour HEK293T Protein-Complementation Assay for Estrogen Receptor-alpha/-alpha Homodimer (AID 2283349);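 further: hits raise fluorescence above DMSO for agonists and antagonists alike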
Procedure, shortened: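 HEK293T, stable ERα LBD (aa 310-547) homodimer PCA; 24 h compound exposure; mean fluorescence intensity (nuclear for agonists, nuclear plus cytoplasmic for antagonists) vs vehicle; positive fitting direction, DMSO baseline.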

| Compound | outcome |
| --- | --- |
| CCC(=O)OC(C)(C)C1CC=C(C)CC1 (configuration not stated) | inactive |
| O=C1OC2(c3ccc(O)cc3Oc3cc(O)ccc32)c2ccccc21 | inactive |
| CC(=O)CC(=O)N(C)C | inactive |
| CC(C)(C)c1cccc(O)c1 | inactive |
| CC(O)CN (configuration not stated) | inactive |
| CC(C)CCCC(C)(C)O | inactive |
| CCCCCCCCCOS(=O)(=O)O | inactive |
| CCOCC(C)O (configuration not stated) | inactive |
| CCCCCC(=O)O[C@]1(C(C)=O)CC[C@H]2[C@@H]3CCC4=CC(=O)CC[C@]4(C)[C@H]3CC[C@@]21C | inactive |
| CCCCCCCCCCO[C@@H]1O[C@H](CO)[C@@H](O)[C@H](O)[C@H]1O | inactive |
| CCCc1ccc(O)cc1 | inactive |
| CCCCCCCCCCCCOCCOS(=O)(=O)O | inactive |
